{"source": "PubChem BioAssay AID463173", "about": "(ICCB-Longwood Screening Facility, Harvard Medical School, 2010)", "note": "About 4,300 (8.3%) of roughly 52,000 compounds were called active. What follows is part of a selection rich in actives, with near analogues and random picks from the rest. A number with no mark means an inactive call. Cut-off read from the data, not from the text of the source: active = survival mostly below about 52% (no sharp cut-off); inactive = mostly above about 56%.", "data": [{"test_system": "DeltatarO mutant", "assay": "growth inhibition of S. aureus wild type versus tarO mutant, primary screen, teichoic acid synthesis inhibitors, RN4220, OD600 (AID 463173)", "conditions": "OD600, 18 h, active compounds read low, screened at 18.75 µg/mL (by protocol)", "values": [{"smiles": "O=C(OC1CSc2nc3ccccc3n2C1)c1ccccc1Cl", "note": "(stereo not given)", "survival": "95%"}, {"smiles": "COc1cc(Cl)c(NC(=O)CN(C)S(=O)(=O)c2ccc3c(c2)CCCC(=O)N3)c(OC)c1", "survival": "83%"}, {"smiles": "Cc1cccc(C)c1NC(=O)C(=O)NCC(c1cccnc1)N1CCc2ccccc21", "note": "(stereo not given)", "survival": "62%"}, {"smiles": "COc1ccc(Cn2c(=O)c3cccnc3n(CC(=O)Nc3c(C)cc(C)cc3C)c2=O)cc1", "survival": "87%"}, {"smiles": "CCCNS(=O)(=O)c1ccc(CCC(=O)NCC2CCCO2)cc1", "note": "(stereo not given)", "survival": "89%"}, {"smiles": "COc1ccccc1NC(=O)Cn1c(SCC(=O)N(C)c2ccccc2)nc2ccccc21", "survival": "119%"}, {"smiles": "COc1ccc(S(=O)(=O)N(CC(=O)NCCSCc2ccccc2)c2ccc(C)cc2)cc1", "survival": "54%"}, {"smiles": "COc1ccc(NC(=O)c2c(C)oc3ccc(O)c(CN4CCC(C)CC4)c23)cc1", "survival": "57%"}, {"smiles": "CCc1ccc(NC(=O)CSC2=Nc3ccccc3C3=NC(CC(=O)NCc4ccc5c(c4)OCO5)C(=O)N23)cc1", "note": "(stereo not given)", "survival": "107%"}, {"smiles": "CCC(=O)Nc1ccc2nc(SCc3ccccc3)sc2c1", "survival": "76%"}, {"smiles": "COc1cccc(NC(=O)CCNS(=O)(=O)c2ccc(Br)s2)c1", "survival": "37% (active)"}, {"smiles": "Cc1ccc(C)c(N2CCN(c3nc4ccc(C(=O)c5ccccc5)cc4n4cnnc34)CC2)c1", "survival": "79%"}, {"smiles": "CCCn1c(=O)c2sccc2n2c(CCCC(=O)Nc3ccc(Oc4ccccc4)cc3)nnc12", "survival": "88%"}, {"smiles": "CC1Cc2cc(S(=O)(=O)CCC(=O)Nc3ccccc3F)ccc2N1C(=O)C1CC1", "note": "(stereo not given)", "survival": "100%"}, {"smiles": "CCN(CC)C(=O)Cn1c(=O)n(-c2ccc(Cl)cc2)c(=O)c2c3c(sc21)CCCCC3", "survival": "89%"}, {"smiles": "CCNC(=O)c1cnc2sc(N3CCC(C)CC3)nn2c1=O", "survival": "74%"}, {"smiles": "COc1ccc(C(=O)NCC(c2cccnc2)N2CCc3ccccc32)cc1", "note": "(stereo not given)", "survival": "46% (active)"}, {"smiles": "Cc1ccc(O)c(NC(=O)c2cc(-c3ccc4c(c3)OCO4)on2)c1", "survival": "71%"}, {"smiles": "CCCN(CCC)CCCNC(=O)C1CCN(c2nc3ccc(CC)cc3s2)CC1", "survival": "54%"}, {"smiles": "NC(=O)CN(c1ccccc1)C1SC(=O)NC1=O", "note": "(stereo not given)", "survival": "76%"}, {"smiles": "Cc1ccc(C)c(N2CCN(S(=O)(=O)c3cn(C)c(C)n3)CC2)c1", "survival": "72%"}, {"smiles": "COc1cc(C(=O)Nc2cc(C)ccc2OCc2cc(=O)n3c(C)csc3n2)cc(OC)c1OC", "survival": "58%"}, {"smiles": "O=C(Nc1ccccc1C(F)(F)F)c1cc(-c2ccc3c(c2)OCCO3)on1", "survival": "117%"}, {"smiles": "CCC(=O)N1CCc2cc(CNC(=O)c3cccc(N(C)C)c3)ccc21", "survival": "84%"}, {"smiles": "Cc1ccc2nc(-c3cccc(Cl)c3)c(Nc3ccc4c(c3)OCO4)n2c1", "survival": "75%"}, {"smiles": "Cc1c2cnn(CC(=O)N3CCN(c4ccccc4)CC3)c(=O)c2c(C)n1Cc1ccc(F)cc1", "survival": "67%"}, {"smiles": "Cc1cccc(OCC(=O)Nc2ccc(C(=O)OCc3cc(=O)n4nc(C5CC5)sc4n3)cc2)c1", "survival": "-2% (active)"}, {"smiles": "Cc1ccc(-n2nc(C)c3c(C)c(CCC(=O)NCc4ccc(Cl)cc4)c(C)nc32)cc1", "survival": "89%"}, {"smiles": "COCCN1C(=O)c2[nH]nc(-c3ccccc3O)c2C1c1ccc(OCc2ccccc2)c(OC)c1", "note": "(stereo not given)", "survival": "13% (active)"}, {"smiles": "N#Cc1c(NC(=O)C(F)(F)F)oc(-c2ccccc2)c1-c1ccccc1", "survival": "12% (active)"}, {"smiles": "Cc1ccc(NC(=O)CSc2nc(-c3ccc(F)cc3)cc(C(F)(F)F)c2C#N)cc1", "survival": "63%"}, {"smiles": "O=C(NCc1cccc(Cl)c1)c1cc2c(s1)-c1ccccc1SC2", "survival": "64%"}, {"smiles": "Cc1ccccc1OCc1nnc(SCC(=O)N(Cc2ccccc2)C(C)(C)C)o1", "survival": "59% (active)"}, {"smiles": "O=C(CSCc1ccccc1Cl)N/N=C/c1ccco1", "survival": "101%"}, {"smiles": "O=C(NCc1ccccc1Cl)c1ccc(Nc2nc3ccccc3n3nnnc23)cc1", "survival": "84%"}, {"smiles": "COc1ccc2c(C)c(CCC(=O)NCCc3ccccc3OC)c(=O)oc2c1", "survival": "77%"}, {"smiles": "O=C(NCCc1ccccc1)c1ccc2c(c1)N(Cc1c(F)cccc1Cl)C(=O)CS2", "survival": "54%"}, {"smiles": "Cc1cc(=O)n2nc(N3CCC(C(=O)NCc4ccccc4Cl)CC3)sc2n1", "survival": "87%"}, {"smiles": "CCOc1ccc(NC(=O)c2c(NC(=O)c3ccncc3)sc3c2CCC(C(C)(C)C)C3)cc1", "note": "(stereo not given)", "survival": "113%"}, {"smiles": "CCCCOC(=O)c1ccc(NC2=NS(=O)(=O)c3ccccc32)cc1", "survival": "66%"}, {"smiles": "CCCCCSc1nnc2c(n1)OC(CC)Nc1ccc(Br)cc1-2", "note": "(stereo not given)", "survival": "63%"}, {"smiles": "CCc1cccc(NC(=O)Cn2nc(-c3ccc(OC)cc3)ccc2=O)c1", "survival": "83%"}, {"smiles": "Cn1nccc1C(=O)NCc1ccc2c(c1)CCN2C(=O)c1ccccc1", "survival": "90%"}, {"smiles": "O=C(Cn1nc(-c2ccccc2)c2cnc3ccc(F)cc3c21)NC1CCCC1", "survival": "102%"}, {"smiles": "Cc1ccc(NC(=O)CCS(=O)(=O)c2ccc3c(c2)oc(=O)n3C)c(Br)c1", "survival": "80%"}, {"smiles": "Cc1ccc(-c2cc(N)n(Cc3cccc(Cl)c3)n2)cc1", "survival": "55% (active)"}, {"smiles": "CCC(=O)Nc1ccc(-c2nnc3c4ccccc4c(C)nn23)cc1", "survival": "90%"}, {"smiles": "CCc1ccc(NC(=O)CSc2nccn2C2CCCC2)cc1", "survival": "70%"}, {"smiles": "COc1cc(Cl)c(C)cc1Nc1nc2ccccc2nc1NS(=O)(=O)c1ccccc1", "survival": "116%"}, {"smiles": "CC(C)Oc1ccc(CNS(=O)(=O)c2cnc(N)nc2)cc1", "survival": "115%"}, {"smiles": "CCCc1cc(=O)oc2cc(C)c3c(-c4ccccc4)coc3c12", "survival": "65%"}, {"smiles": "Cc1cc(NS(=O)(=O)c2ccc(NC(=O)COc3cc(C)c(Br)cc3C(C)C)cc2)no1", "survival": "13% (active)"}, {"smiles": "CCN(c1ccccc1)S(=O)(=O)c1ccc(NC(=O)c2nc(SC(C)C)ncc2Cl)cc1", "survival": "44% (active)"}, {"smiles": "Cc1ccc(NC(=O)C(Cc2ccccc2)NS(=O)(=O)c2ccc3c(c2)c(=O)n(C)c(=O)n3C)cc1", "note": "(stereo not given)", "survival": "64%"}, {"smiles": "O=C(CSc1nc2ncccc2[nH]1)Nc1cc(F)ccc1F", "survival": "86%"}, {"smiles": "CCN(Cc1ccccc1)C(=O)c1nn(-c2ccc(OC)cc2)c(=O)c2c1c1ccccc1n2C", "survival": "68%"}, {"smiles": "CC(C)C(=O)Nc1cccc(C(=O)Nc2nnc(C(F)(F)F)s2)c1", "survival": "58%"}, {"smiles": "CC1CCN(Cc2c(O)ccc3c(=O)c(-c4ccc(Cl)cc4)c(C(F)(F)F)oc23)CC1", "survival": "60%"}, {"smiles": "NC(=O)CSc1nc(-c2ccccc2)nc2c1CCCC2", "survival": "88%"}, {"smiles": "Cc1ccc2sc(N3CCN(C(=O)CCS(=O)(=O)c4ccc(F)cc4)CC3)nc2c1C", "survival": "115%"}, {"smiles": "O=C(Nc1ccc(F)cc1C(F)(F)F)C1CCN(c2ncccn2)CC1", "survival": "76%"}, {"smiles": "Cc1ccc2nc(-c3ccc(Cl)c(NC(=O)c4cccnc4)c3)oc2c1", "survival": "126%"}, {"smiles": "CCCC(=O)Nc1ccc(NC(=O)c2sc3ccccc3c2Cl)cc1", "survival": "109%"}, {"smiles": "Cc1ccc(NC(=O)c2sc3ccccc3c2Cl)cc1", "survival": "66%"}, {"smiles": "Cc1ccc(NC(=O)CSc2nnc(C)s2)c(C)c1", "survival": "67%"}, {"smiles": "CCOc1ccccc1CNC(=O)c1cccn1-c1nnc(N2CCCCC2)s1", "survival": "131%"}, {"smiles": "CCOc1ccc(N2C(=O)CC(N3CCCCC3CC)C2=O)cc1", "note": "(stereo not given)", "survival": "53% (active)"}, {"smiles": "CCc1ccccc1N1CC(c2nc3ccccc3n2CCOc2ccc(Cl)c(C)c2)CC1=O", "note": "(stereo not given)", "survival": "3% (active)"}, {"smiles": "COc1ccc(Cn2c(CO)cnc2SCc2ccccc2)cc1", "survival": "89%"}, {"smiles": "CCc1ccc2nc(N3CCN(C(=O)c4ccco4)CC3)sc2c1", "survival": "86%"}, {"smiles": "COc1ccc(C(=O)Nc2ccccc2C(=O)NC(C(=O)O)C(C)C)cc1", "note": "(stereo not given)", "survival": "84%"}, {"smiles": "Cc1ccc(Cn2c(C(=O)O)c(CNCc3cccs3)c3ccc(C)cc32)cc1", "survival": "48% (active)"}, {"smiles": "COc1ccc(-c2[nH]c(-c3ccccc3)nc2SCC(=O)Nc2ccc3c(c2)OCO3)cc1", "survival": "51%"}, {"smiles": "Cc1ccc2c(c1)c(N1CCCC1=O)c(C(=O)Nc1ccc(F)cc1F)n2C", "survival": "71%"}, {"smiles": "CCCOC(=O)c1cccc(Nc2nc(CCC)cc(=O)[nH]2)c1", "survival": "10% (active)"}, {"smiles": "Cc1cc(C)cc(Nc2cc(C(=O)NC3CCCCC3)c3ccccc3n2)c1", "survival": "116%"}, {"smiles": "COc1ccccc1NC(=O)C1=C(C)Nc2nnnn2C1c1cc(Br)c(O)c(OC)c1", "note": "(stereo not given)", "survival": "55% (active)"}, {"smiles": "CC1CCCN(Cc2c(O)ccc3c(=O)c(Oc4ccc(C(C)(C)C)cc4)c(C(F)(F)F)oc23)C1", "note": "(stereo not given)", "survival": "17% (active)"}, {"smiles": "CCOC(=O)c1c(C)oc2ccc(OCC(N)=O)cc12", "survival": "100%"}, {"smiles": "CCOC(=O)c1sc2ccccc2c1S(=O)(=O)N1CCN(c2cc(C)ccc2C)CC1", "survival": "100%"}, {"smiles": "COc1ccc(CCC(=O)NCc2ccc3c(c2)CCN3C(=O)c2ccc(Cl)cc2)cc1", "survival": "89%"}, {"smiles": "COc1ccc(-c2nc3c4ccccc4n(CC(=O)Nc4cc(F)ccc4F)c(=O)n3n2)cc1", "survival": "84%"}, {"smiles": "Cc1ccc(NC(=O)c2oc3ccccc3c2NC(=O)c2ccccc2C)cc1", "survival": "79%"}, {"smiles": "Cc1cc(C)cc(NC(c2nnc(-c3cccc(F)c3)o2)c2ccc(F)cc2Cl)c1", "note": "(stereo not given)", "survival": "48%"}, {"smiles": "Cc1cccc(N(C)c2nc3ccccc3c3nnc(C)n23)c1", "survival": "118%"}, {"smiles": "COc1cc(Cl)c(C)cc1NC(=O)c1cc2c(Cl)nc3ccc(C)cc3c2s1", "survival": "64%"}, {"smiles": "Cc1c(C(=O)Nc2ccc(F)cc2)oc2ccc(S(=O)(=O)N3CCCCCC3)cc12", "survival": "99%"}, {"smiles": "COc1ccccc1CNc1ncnc2c1c(-c1ccccc1)cn2-c1cccc(C)c1", "survival": "80%"}, {"smiles": "COc1ccccc1N1CCN(CC(O)COc2ccc(Cl)c(C)c2)CC1", "note": "(stereo not given)", "survival": "59%"}, {"smiles": "O=C(NCCc1ccccc1)c1cc(-c2ccc(Cl)c(Cl)c2)on1", "survival": "57%"}]}]}
